Measurements as given in ChEMBL document CHEMBL3988442, “University of Dundee, Small-Polar-MMV Screening Library” (2021).
In all, about 48,000 compounds went through this assay and about 13,000 (27%) showed an effect of 50% or more. This is one part of the list.

Tested on: Wolbachia pipientis
Test: Anti-Wolbachia Cell-Based Screen
Format: functional
Set-up: scale not given: in the data most compounds retested in dose-response had high values
Conditions: 5 µM

Row | Structure (SMILES) | Percent Effect
1 | Cc1ccc(CN2CC[C@H]3OCC[C@@H](C(=O)NCC4CC4)[C@@H]3C2)s1.O=C(O)C(F)(F)F | -8.513%
2 | CCc1ncc(C(=O)N(CC)CCOC)cn1 | -25.3%
3 | O=C(c1cc(C2CC2)[nH]n1)N1CCN(Cc2ccccc2)CC1 | 113.8%
4 | CCCS(=O)(=O)N1C[C@@H](Oc2ncccc2F)[C@H]2OCCC[C@H]21.O=C(O)C(F)(F)F | 117.2%
5 | Cn1cc(CN2CCCn3cnc(COCC4CC4)c3C2)cn1 | -7.099%
6 | COc1ccccc1C(C)(C)NCc1ccco1 | -0.6951%
7 | CS(=O)(=O)Cc1nc(CNc2ccc(F)c(F)c2)cs1 | 12.98%
8 | CCc1ccc(C2CCCCCN2C(=O)CNC(=O)NC2CC2)o1 (stereo not given) | -27.64%
9 | CCc1nc2n(n1)CC(NCc1cc(OC)c3c(c1)OCCO3)CC2 (stereo not given) | 96.75%
10 | c1ccc(-n2ccc(CN3CCCCC3Cn3cncn3)n2)cc1 (stereo not given) | 140.8%
11 | COCCN1CCCC2(CCN(c3ncc(Cl)cc3Cl)C2)C1=O (stereo not given) | 5.155%
12 | Cc1ccc(OCc2cccc(C(=O)N(C)CCC#N)c2)cn1 | 10.32%
13 | Cc1cnc(CN(C)C2CCN(Cc3nc4c(F)cccc4[nH]3)C2)o1 (stereo not given) | 88.38%
14 | Cl.O=C(c1ccnc(C2CCNCC2)c1)N1CCCOCC1 | 107.9%
15 | O=C(CCc1ccsc1)NS(=O)(=O)Cc1ccon1 | -50.57%
16 | Cc1cc(N2CCCN(c3ccnc(C)c3)CC2)ccn1 | 10.82%
17 | COCC1CN(c2ccc(Cl)cc2C#N)CCO1 (stereo not given) | -47.15%
18 | O=C(CCC1CCCC1)NCc1nnc2ccccn12 | 1.32%
19 | CN(Cc1ccco1)Cc1ccccc1CNC(=O)c1ccc[nH]1 | 22.22%
20 | CC(NCCCc1cnn(C)c1)c1ccc(Br)s1 (stereo not given) | 0.1879%
21 | Cc1ccc(CNC(c2ccc(F)cc2)c2nccn2C)o1 (stereo not given) | 6.945%
22 | CN(C)CC1(O)CCN(C(=O)Cc2ccc3ccccc3c2)C1 (stereo not given) | 131.3%

Row | Structure (SMILES) | Percent Effect
23 | Cc1nc(O)cc(C2CCCN2CCO)n1 (stereo not given) | 112.5%
24 | Cn1cc(-c2cc(C(F)(F)F)n(CCCN)n2)cn1 | 106%
25 | CC1(C)[C@H]2CC=C(CN3CCCn4nc(C(=O)O)cc4C3)[C@@H]1C2 | -7.582%
26 | Cc1cc2n(n1)CC(CNCc1ccc(OCC3CC3)nc1)CN2 (stereo not given) | 93.19%
27 | CCc1cc(NCc2ccc(-n3cncn3)c(C)c2)n(C)n1 | -10.44%
28 | Fc1cccc2ncnc(NCCCc3ccncc3)c12 | -47.88%
29 | COc1ccc(CN2CC[C@H](c3nc4cccc(C(N)=O)c4[nH]3)C2)cc1 | -8.435%
30 | C[C@@H]1CN(Cc2c[nH]c(CC3CCCC3)n2)CC[C@]1(C)O | 8.823%
31 | O=C(O)c1cc(-c2ccoc2)cc(S(=O)(=O)NCc2ccccn2)c1 | 3.348%
32 | Cc1nn(C)c2nc(O)cc(C(F)(F)C(F)(F)F)c12 | 1.264%
33 | Cc1noc(C)c1C(=O)NCC(C)N(C)C (stereo not given) | -3.203%
34 | O=C(CCNc1ncccn1)NCc1cccc(OC(F)F)c1 | -10.33%
35 | Cc1csc([C@@H]2C[C@@H]3CCN(C(=O)c4cccn4C)C[C@H]3O2)n1 | -10.26%
36 | CNC(=O)CCc1cc(C2CCNCC2)nc(C)n1.Cl.Cl | 115.3%
37 | Cc1ccc(CN2CCC3(CCCN3S(C)(=O)=O)CC2)s1.O=C(O)C(F)(F)F | -3.179%
38 | Cc1occc1CN(C)C(=O)Nc1ccc(=O)n(C)c1 | 5.737%
39 | O=C(c1ccccc1)N1CCO[C@@H]2CN(Cc3ccc[nH]3)C[C@@H]2C1 | 106.1%
40 | Cc1cc(N2CCC(O)(C(=O)O)CC2)nc2ccccc12 | -10.2%
41 | COC(=O)CCC(=O)N1CCC2(CN(Cc3ccc(Cl)cc3)C2)C1 | 100.4%
42 | CCn1ncnc1CN1CCc2[nH]cnc2C1Cc1ccccc1 (stereo not given) | -1.907%
43 | CCNc1cc2c(nn1)CCN(C(=O)C1COc3ccccc3O1)C2 (stereo not given) | -8.562%
44 | Cn1ccnc1C(=O)N[C@@H]1CN(CC2CCOCC2)[C@@H]2CCCO[C@@H]21.O=C(O)C(F)(F)F | 97.93%

Row | Structure (SMILES) | Percent Effect
45 | COCc1cnc2n1CCN(C(=O)c1ccc3ccccc3n1)C2C.O=C(O)C(F)(F)F (stereo not given) | -39.11%
46 | COC(C)c1noc(CN(C)c2nccnc2C#N)n1 (stereo not given) | 3.907%
47 | O=C(NCc1cn2cccnc2n1)C1CC(=O)N(Cc2ccccn2)C1 (stereo not given) | -14.07%
48 | CCCc1cc(C(=O)N[C@@H](CO)[C@@H](O)c2ccccc2)n(C)n1 | 130.2%
49 | Cn1c(Cn2cccn2)nnc1C1CCN(Cc2cccnc2N)CC1 | -0.4084%
50 | Cc1csc(N(C)C(=O)C2CC(=O)N(c3ccccc3Cl)C2)n1 (stereo not given) | 9.936%
51 | CN(C)C(=O)Cn1c2c(ccc1=O)CC(NCc1ccoc1)CC2.O=C(O)C(F)(F)F (stereo not given) | -9.512%
52 | CN(C)CCN(C)C(=O)c1cn(CC2CCCCC2)nn1 | 101.9%
53 | COc1cc(CNCCc2cnn(C)c2)cc2c1OCCO2 | -13.22%
54 | O=C(NCCCN1CCCCC1)c1ccc(-n2ccc3ccccc32)s1 | -1.697%
55 | O=C(NCCSCc1cccs1)C1CCCN(C(=O)N2CCCC2)C1 (stereo not given) | -5.994%
56 | O=C(Cn1cncn1)NCC1(O)CCCc2ccccc21 (stereo not given) | 1.206%
57 | CC(C)N1CCc2onc(Cn3cccc3)c2C1.O=C(O)C(F)(F)F | -0.5475%
58 | CCC[C@H]1CN(CCS(C)(=O)=O)C[C@@H]1NC(=O)c1ccccc1F | -18.99%
59 | CCOCC1CN(C(=O)c2ccncn2)Cc2cnn(C)c21.O=C(O)C(F)(F)F (stereo not given) | -8.665%
60 | Cc1cc(C)cc(OCCC(=O)N2CCOCC2c2ncon2)c1 (stereo not given) | -11.58%
61 | CCOC(=O)C1CSCCN1C(=O)c1ccc(-n2nc(C)cc2C)cc1 (stereo not given) | 16.86%
62 | CC(C)[C@H]1COC(=O)N1Cc1nnc(-c2ccccc2)o1 | -6.799%
63 | Cc1ccc(NC2CCN(C(=O)CCNc3ncccn3)CC2)nn1 | 111.7%
64 | CN(C)CCN(C)C(=O)NC1CCC(Oc2ccccc2C#N)CC1 (stereo not given) | -10.57%
65 | COc1ccc(N2CCC(NC(=O)c3sccc3C)CC2)cc1 | 79.74%
66 | COC(=O)C(C)(C)C(C)(C)NC(=O)Nc1nnc(-c2ccccn2)s1 | -11.99%

Row | Structure (SMILES) | Percent Effect
67 | COc1nccnc1N1CCC2(CC1)[C@H](O)C[C@@H]2OCCN(C)C | -0.5657%
68 | Cc1ccc(N(C)[C@@H]2CC[C@@H]3CN(C(=O)CC4CCOCC4)C[C@@H]32)nn1 | 152.8%
69 | O=C1NCCCCC1Sc1ccc(F)cc1F (stereo not given) | 103.3%
70 | CCC(C(=O)NCc1noc(Cc2cccs2)n1)n1cccn1 (stereo not given) | -1.383%
71 | Cc1nc(C)c(CC(=O)Nc2nnc(C)s2)c(=O)[nH]1 | -6.123%
72 | CC(=O)CN1CCC2(CC1)c1ccccc1[C@@H](N1CCSCC1)[C@@H]2O | -3.937%
73 | CC(C)N(Cc1c[nH]nc1-c1ccc2c(c1)OCO2)Cc1nccn1C | -1.902%
74 | CCC1CCCCN1S(=O)(=O)c1c(N)noc1C (stereo not given) | 0.4068%
75 | CNS(=O)(=O)c1cccc(C(C)NCc2cccc(C)c2C)c1 (stereo not given) | 8.764%
76 | O=C1OCCN1CCS(=O)(=O)c1cccc(Br)c1 | -18.91%
77 | CCn1cc(CN(C)C(=O)C(c2ccccc2C)N(C)C)cn1 (stereo not given) | 1.037%
78 | CC(NC(=O)N1CCc2ccccc2C1)c1nncn1C (stereo not given) | -2.02%
79 | O=C(NC[C@H]1Cn2c(-c3ccccc3)cnc2CO1)C1CC1 | -24.2%
80 | COc1cccc(NC(=O)CNc2ccc(C(=O)N(C)C)c(Cl)c2)c1 | 14.49%
81 | O=C(Nc1nccs1)N1CCCC(N2CCNC2=O)C1 (stereo not given) | -14.98%
82 | Clc1ccc(C2(NCc3noc(C4CC4)n3)CCC2)cc1 | 3.298%
83 | Cc1noc(C2(C)CCCN(C(=O)C(C)C)C2)n1 (stereo not given) | 123%
84 | CCC(C)C(=O)NCc1cccc(N2CCCCC2=O)c1 (stereo not given) | -5.78%
85 | CCC(Nc1nnnn1-c1ccccc1)C(=O)NCc1ccsc1 (stereo not given) | 4.065%
86 | CCc1cnc2c(c1Nc1ccc3c(c1)OCO3)c(=O)n(C)c(=O)n2C | 105.3%
87 | CNC(=O)[C@H]1C[C@@H]2CN(C(=O)c3occc3C)C[C@@H]2N1S(C)(=O)=O | 100.3%
88 | Cc1ccc(CN2CCCC(c3nn(C)c4nccnc34)C2)s1 (stereo not given) | 125.3%

Row | Structure (SMILES) | Percent Effect
89 | CC1(C(=O)N2CCOCC2)CNCCO1.Cl (stereo not given) | 81.13%
90 | COc1ccc(CC(=O)N2CCCC2Cn2cc(C)cn2)c(OC)c1 (stereo not given) | 126.4%
91 | Cc1cc(CN(C)C(=O)NCc2cccc(N3CCCC3=O)c2)no1 | 2.405%
92 | CC(=O)N1CCN(C(=O)CNc2ccc3sccc3c2)CC1 | -10.18%
93 | CCC[C@@H]1CN(Cc2cc(OC)c3c(c2)OCO3)C[C@H]1C(=O)O | 0.814%
94 | Cc1c(C(=O)N2CCCC2c2cnn(C)c2)nnn1-c1ccccc1 (stereo not given) | -1.391%
95 | Cc1ccc2c(c1)OC1(NC2=O)C(=O)N(C)c2ccccc21 (stereo not given) | 2.541%
96 | O=C(NCc1ccccc1)N1CCc2ncnc(NC3CC3)c2CC1 | 108.7%
97 | COc1ccccc1NC(=O)Cc1c(C)nc2c(c1C)c(=O)[nH]n2C | -0.4507%
98 | CC(C)c1nc(O)c2nnn(C[C@H]3CCCN(Cc4cccs4)C3)c2n1 | 127.4%
99 | CC(C)(C)OC(=O)N1CCCN(Cc2ccon2)c2ccccc21 | 7.757%
100 | CC(C)Oc1ncccc1CNC(=O)N1CCOCC1 | 12.39%
101 | CC(C)NC(=O)NCc1ccccc1NS(=O)(=O)c1ccccc1 | 15.1%
102 | COc1c(CNC2CCc3c(Cl)cccc32)c(C)nn1C.Cl (stereo not given) | -6.251%
103 | CNC(=O)C1CCCCN1C(=O)c1csc(-c2ccc(C)cc2)n1 (stereo not given) | -3.515%
104 | CNC(=O)c1cc2c(nc1N(C)C)CCN(c1ncccn1)CC2.O=C(O)C(F)(F)F | 100.6%
105 | CCOc1ccc(Cl)cc1CNCCCn1ccnc1 | -4.437%
106 | Cc1nc(C)n(CC2CCCN2CCCc2ccccc2)n1 (stereo not given) | -4.599%
107 | CCn1c(C)cc(C(=O)N2CCCC(c3nc(C)no3)C2)c1C (stereo not given) | 12.03%
108 | CC(C)(CO)Nc1cc(-c2cn[nH]c2)ncn1.Cl | 116.8%
109 | CS(=O)(=O)NC[C@H]1Cn2c(-c3ccc(F)cc3)cnc2CO1 | -20.98%
110 | CC(C)(C)c1cc(=O)n2c(n1)SCC(C(=O)NCc1ccco1)C2 (stereo not given) | 102.3%
